In the supplement of paper PMC8728848:
About 410 targets per protein were measured; listed, in parts, are those with the strongest signals and a random draw of the rest.

What was measured:
Assay in all cases: glycan array binding signal (z-score within array); higher = stronger binding
Details in all cases: glycan notation: IUPAC condensed, linker removed
[1] = biological target: Fuc(a1-2)Gal
In short: (§1)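 The Consortium for Functional Glycomics database supplied 3228 glycan arrays, of which those lacking an available protein sequence were dropped. The binding signal, a within-array Z-score, was averaged across arrays of the same protein sequence and across linkers. Negative scores can be read as non-binding.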

[2] = biological target: Fuc(a1-2)Gal(b1-3)GlcNAc(b1-2)Man(a1-3)[Fuc(a1-2)Gal(b1-3)GlcNAc(b1-2)Man(a1-6)]Man(b1-4)GlcNAc(b1-4)GlcNAc
In short: as §1

[3] = biological target: Fuc(a1-2)Gal(b1-3)GlcNAc(b1-3)[Neu5Ac(a2-6)Gal(b1-4)GlcNAc(b1-6)]Gal(b1-4)Glc
In short: as §1

[4] = biological target: Fuc(a1-2)Gal(b1-4)Glc
In short: as §1

[5] = biological target: Fuc(a1-2)Gal(b1-4)GlcNAc(b1-2)Man
In short: as §1

[6] = biological target: Fuc(a1-2)[Gal(a1-3)]Gal(b1-4)GlcNAc
In short: as §1

[7] = biological target: Fuc(a1-2)[Gal(a1-3)]Gal(b1-4)GlcNAc(b1-2)Man(a1-3)[Fuc(a1-2)[Gal(a1-3)]Gal(b1-4)GlcNAc(b1-2)Man(a1-6)]Man(b1-4)GlcNAc(b1-4)GlcNAc
In short: as §1

[8] = biological target: Fuc(a1-2)[Gal(a1-3)]Gal(b1-4)[Fuc(a1-3)]GlcNAc
In short: as §1

[9] = biological target: Fuc(a1-2)[GalNAc(a1-3)]Gal(b1-3)GlcNAc(b1-6)GalNAc
In short: as §1

[10] = biological target: Fuc(a1-3)[Gal(b1-4)]GlcNAc(b1-6)GalNAc
In short: as §1

[11] = biological target: Gal(a1-3)Gal(b1-3)[Fuc(a1-4)]GlcNAc(b1-2)Man(a1-3)[Gal(a1-3)Gal(b1-3)[Fuc(a1-4)]GlcNAc(b1-2)Man(a1-6)]Man(b1-4)GlcNAc(b1-4)GlcNAc
In short: as §1

[12] = biological target: Gal(a1-3)Gal(b1-4)GlcNAc(b1-2)Man
In short: as §1

[13] = biological target: Gal(a1-3)GalNAc
In short: as §1

[14] = biological target: Gal(b1-2)Gal
In short: as §1

[15] = biological target: Gal(b1-3)GlcNAc(b1-6)Gal(b1-4)GlcNAc
In short: as §1

[16] = biological target: Gal(b1-4)GlcNAc(b1-2)Man(a1-3)[Man(a1-6)]Man(b1-4)GlcNAc(b1-4)GlcNAc
In short: as §1

[17] = biological target: Gal(b1-4)GlcNAc(b1-3)Gal(b1-3)GalNAc
In short: as §1

[18] = biological target: Gal(b1-4)GlcNAc(b1-3)Gal(b1-4)GlcNAc(b1-2)[Gal(b1-4)GlcNAc(b1-3)Gal(b1-4)GlcNAc(b1-6)]Man(a1-6)[Gal(b1-4)GlcNAc(b1-3)Gal(b1-4)GlcNAc(b1-2)Man(a1-3)]Man(b1-4)GlcNAc(b1-4)[Fuc(a1-6)]GlcNAc
In short: as §1

[19] = biological target: Gal(b1-4)GlcNAc(b1-3)Gal(b1-4)GlcNAc(b1-3)Gal(b1-4)GlcNAc(b1-3)Gal(b1-4)GlcNAc(b1-2)Man(a1-3)[Gal(b1-4)GlcNAc(b1-3)Gal(b1-4)GlcNAc(b1-3)Gal(b1-4)GlcNAc(b1-3)Gal(b1-4)GlcNAc(b1-2)Man(a1-6)]Man(b1-4)GlcNAc(b1-4)[Fuc(a1-6)]GlcNAc
In short: as §1

[20] = biological target: Gal(b1-4)GlcNAc(b1-3)Gal(b1-4)GlcNAc(b1-3)Gal(b1-4)GlcNAc(b1-3)Gal(b1-4)GlcNAc(b1-3)Gal(b1-4)GlcNAc(b1-2)Man(a1-3)[Gal(b1-4)GlcNAc(b1-3)Gal(b1-4)GlcNAc(b1-3)Gal(b1-4)GlcNAc(b1-3)Gal(b1-4)GlcNAc(b1-3)Gal(b1-4)GlcNAc(b1-2)Man(a1-6)]Man(b1-4)GlcNAc(b1-4)[Fuc(a1-6)]GlcNAc
In short: as §1

[21] = biological target: Gal(b1-4)GlcNAc(b1-3)[GlcNAc(b1-6)]Gal(b1-4)GlcNAc
In short: as §1

[22] = biological target: Gal6S(b1-4)Glc6S
In short: as §1

[23] = biological target: GalNAc(b1-4)GlcNAc(b1-3)GalNAc(b1-4)GlcNAc
In short: as §1

[24] = biological target: GlcNAc(a1-3)Gal(b1-4)GlcNAc
In short: as §1

[25] = biological target: GlcNAc(a1-6)Gal(b1-4)GlcNAc
In short: as §1

[26] = biological target: GlcNAc(b1-2)[GlcNAc(b1-6)]Man(a1-6)[GlcNAc(b1-2)Man(a1-3)]Man(b1-4)GlcNAc(b1-4)GlcNAc
In short: as §1

[27] = biological target: GlcNAc(b1-3)Gal(b1-4)GlcNAc(b1-2)Man(a1-3)[GlcNAc(b1-3)Gal(b1-4)GlcNAc(b1-2)Man(a1-6)]Man(b1-4)GlcNAc(b1-4)[Fuc(a1-6)]GlcNAc
In short: as §1

[28] = biological target: GlcNAc(b1-3)GalNAc
In short: as §1

[29] = biological target: Kdn(a2-3)Gal(b1-4)[Fuc(a1-3)]GlcNAc
In short: as §1

[30] = biological target: Neu5Ac(a2-3)Gal(b1-3)GlcNAc
In short: as §1

[31] = biological target: Neu5Ac(a2-3)Gal(b1-3)GlcNAc(b1-2)Man
In short: as §1

[32] = biological target: Neu5Ac(a2-3)Gal(b1-4)GlcNAc(b1-2)[Neu5Ac(a2-3)Gal(b1-4)GlcNAc(b1-6)]Man(a1-6)[Neu5Ac(a2-3)Gal(b1-4)GlcNAc(b1-2)Man(a1-3)][GlcNAc(b1-4)]Man(b1-4)GlcNAc(b1-4)GlcNAc
In short: as §1

[33] = biological target: Neu5Ac(a2-3)Gal(b1-4)GlcNAc(b1-3)Gal(b1-4)GlcNAc(b1-3)Gal(b1-4)GlcNAc(b1-2)Man(a1-3)[Neu5Ac(a2-3)Gal(b1-4)GlcNAc(b1-3)Gal(b1-4)GlcNAc(b1-3)Gal(b1-4)GlcNAc(b1-2)Man(a1-6)]GalNAc
In short: as §1

[34] = biological target: Neu5Ac(a2-3)Gal(b1-4)[Fuc(a1-3)]GlcNAc6S
In short: as §1

[35] = biological target: Neu5Ac(a2-6)Gal(b1-4)GlcNAc(b1-2)Man(a1-3)[Neu5Ac(a2-3)Gal(b1-4)GlcNAc(b1-2)Man(a1-6)]Man(b1-4)GlcNAc(b1-4)GlcNAc
In short: as §1

[36] = biological target: Neu5Ac(a2-8)Neu5Ac
In short: as §1

[37] = biological target: Neu5Ac(a2-8)Neu5Ac(a2-3)Gal(b1-4)Glc
In short: as §1

[38] = biological target: Neu5Ac(b2-6)GalNAc
In short: as §1

[39] = biological target: Neu5Gc(a2-6)GalNAc
In short: as §1

B1: Loc1 (Escherichia coli) (protein)
chain: APCALTNVGEQRGTYILKPLSMKGNLTAEKIENTGNIIECTDLQETTNAIKVHFLTQNALKFKVGSRHYIINFPFEYDGKKIELPGKSSYNLEEMLSAINFTIPYSIASVSDSSNTADIFPGTPFPLLFEIEVSSCTGNNTNCNSVRFNYNLNTILQVNLMTHHHHHH
glycan array binding signal (z-score) [1]: 0.363 | glycan array binding signal (z-score) [2]: -1.09 | glycan array binding signal (z-score) [3]: -0.102 | glycan array binding signal (z-score) [4]: -0.622 | glycan array binding signal (z-score) [5]: -0.607 | glycan array binding signal (z-score) [6]: 2 | glycan array binding signal (z-score) [7]: 1.97 | glycan array binding signal (z-score) [8]: -0.548 | glycan array binding signal (z-score) [9]: -0.51 | glycan array binding signal (z-score) [10]: 3.45 | glycan array binding signal (z-score) [11]: -0.81 | glycan array binding signal (z-score) [12]: 0.198 | glycan array binding signal (z-score) [13]: 7.25 | glycan array binding signal (z-score) [14]: 1.18 | glycan array binding signal (z-score) [15]: 0.216 | glycan array binding signal (z-score) [16]: -0.747 | glycan array binding signal (z-score) [17]: 0.355 | glycan array binding signal (z-score) [18]: 2.29 | glycan array binding signal (z-score) [19]: 2.43 | glycan array binding signal (z-score) [20]: 1.98 | glycan array binding signal (z-score) [21]: -0.48 | glycan array binding signal (z-score) [22]: 0.298 | glycan array binding signal (z-score) [23]: 0.68 | glycan array binding signal (z-score) [24]: -0.527 | glycan array binding signal (z-score) [25]: 2.41 | glycan array binding signal (z-score) [26]: 3.01 | glycan array binding signal (z-score) [27]: 0.259 | glycan array binding signal (z-score) [28]: -0.454 | glycan array binding signal (z-score) [29]: -0.405 | glycan array binding signal (z-score) [30]: -0.838 | glycan array binding signal (z-score) [31]: -0.478 | glycan array binding signal (z-score) [32]: -0.322 | glycan array binding signal (z-score) [33]: 2.75 | glycan array binding signal (z-score) [34]: 0.57 | glycan array binding signal (z-score) [35]: 0.21 | glycan array binding signal (z-score) [36]: 0.04 | glycan array binding signal (z-score) [37]: 8.5 | glycan array binding signal (z-score) [38]: -0.643 | glycan array binding signal (z-score) [39]: 0.381
